Source: PubChem (National Center for Advancing Translational Sciences (NCATS))
Compounds with a hit are over-represented: about 2% of the library has one in this group of screens.
TDP43 rescue: TDP-43 toxicity inhibition in yeast; TDP-43 expressing yeast growth rescue, BacTiter-Glo, 24 h; 410,000 tested, 1.8% active; Potency, µM (titrated, usually from 46.1 µM), for the others: at the highest dose growth rescue (activation), actives largely listed as activators; note: potency is the fitted concentration of half-maximal effect; % of control where 0% means no effect; nearly all actives have a fitted effect of over 50% in size
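Growth rescue of TDP-43-toxic yeast measured as ATP luminescence (BacTiter-Glo). Cells grown to mid-log in raffinose, induced in galactose at OD600=0.02, exposed to compound 24 hr at 30 deg C.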
Abeta yeast res: compounds reversing amyloid beta toxicity in yeast | yeast expressing A-beta42, growth rescue, OD600, 48 h; response scale: 0% DMSO, 100% iron-clioquinol control | Potency, µM (titrated, usually from 46.1 µM), actives largely listed as activators | 410,000 tested, 0.063% active | AID 1347071; note: potency is the fitted concentration of half-maximal effect; nearly all actives have a fitted effect of over 55% in size
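Growth rescue measured by 600 nm absorbance after 48 h yeast culture at 30 C with compound. Values normalized between DMSO and an equimolar ferric chloride plus clioquinol control.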
IDH1 R132H inh: blocks human mutant IDH1 R132H enzyme; O75874; Potency, µM (top dose mostly 76.6 µM), for inactives: at the top dose activity change, negative = inhibition, most hits filed as inhibitors; 390,000 tested, 0.093% active; IDH1-R132H enzyme, NADPH consumption, diaphorase/resazurin fluorescence; note: potency is the fitted concentration of half-maximal effect; % is set by controls: 0 for no effect and ±100 for the full control effect; nearly all actives have a fitted effect of over 65% in size
Target sequence (O75874 whole entry R132H, stated change not applied): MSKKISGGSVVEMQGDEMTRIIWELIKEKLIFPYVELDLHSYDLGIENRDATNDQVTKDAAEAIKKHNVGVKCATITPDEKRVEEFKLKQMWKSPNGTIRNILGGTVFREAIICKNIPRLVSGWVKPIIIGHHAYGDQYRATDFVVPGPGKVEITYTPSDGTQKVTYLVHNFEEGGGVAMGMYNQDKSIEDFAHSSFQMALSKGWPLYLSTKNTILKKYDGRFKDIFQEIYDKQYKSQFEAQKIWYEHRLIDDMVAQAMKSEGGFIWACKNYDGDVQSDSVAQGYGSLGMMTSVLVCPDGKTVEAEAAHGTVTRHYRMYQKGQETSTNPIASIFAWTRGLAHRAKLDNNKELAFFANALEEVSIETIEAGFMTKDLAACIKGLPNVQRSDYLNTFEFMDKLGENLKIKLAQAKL
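IDH1-R132H (0.5 ug/mL) preincubated 30 min with compound, then NADPH (0.016 mM) and alpha-KG (2 mM) added; 80 min at RT, pH 7.5. Remaining NADPH coupled via diaphorase/resazurin to fluorescence (540/590 nm); concentration-response curves normalized to no-enzyme control.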
LDHA block: blocks human lactate dehydrogenase A. 480,000 tested, 0.15% active. activity change, % (values are at about 110 or 230 µM). P00338. purified LDHA, NADH/diaphorase-resazurin fluorescence; active compounds read low; in the data active = activity change below about -30%; inconclusive = mostly about -25% to -30%;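 note: plate controls were DMSO wells for no effect and wells without enzyme for full effect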
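Remaining NADH was detected by diaphorase (0.133 mg/mL) converting 37 µM resazurin to fluorescent resorufin, read at 0 and 20 minutes. The preceding 5-minute room-temperature reaction used 2 nM LDHA, 0.2 mM sodium pyruvate and 0.06 mM NADH at pH 7.4.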
FUS yeast rescue: FUS proteinopathy suppression in yeast; S. cerevisiae FUS-expressing, growth rescue, OD600, 24 h; Potency, µM (highest dose often 76.6 µM), usual class: activators; 390,000 tested, 0.24% active;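 note: potency is the fitted concentration of half-maximal effect; plate controls were DMSO vehicle for no effect and reference control for full effect; nearly all actives have a fitted effect of over 55% in size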
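Restored growth of FUS-toxic S. cerevisiae, read as 600 nm absorbance after 24 h at 30C in galactose medium (starting OD 0.005). Controls CP55940 and DMSO.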
aSyn yeast inh: alpha-synuclein toxicity inhibition in yeast. Yeast expressing alpha-synuclein, growth rescue, BacTiter-Glo, 24 h. Potency, µM (doses to about 46.1 µM), without a hit: at the top dose growth rescue (activation), usual class: activators. 370,000 tested, 0.14% active. AID 652106; note: potency is the fitted concentration of half-maximal effect; % of control where 0% means no effect; nearly all actives have a fitted effect of over 65% in size
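Rescue of yeast growth: cells expressing toxic alpha-synuclein, induced in galactose at OD600 0.02, incubated with compound 24 h at 30 C. ATP luminescence quantified growth; inhibitors of toxicity appear as activators.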
Active calls of the source: *; i = inactive; ? = inconclusive; nt = no result shown; ! = a repeat was not active; [ ] = dose if it differs, or a comment. Unless noted, calls come from the whole dose curve; as a rule, active = well fitted curve in the direction sought with a large enough effect; inconclusive = small, poorly fitted or top-dose-only effect, or another doubt; inactive = no such curve, though single readings can be large; an effect the other way counts as inactive or inconclusive.

SMILES	TDP43 rescue	Abeta yeast res	IDH1 R132H inh	LDHA block	FUS yeast rescue	aSyn yeast inh
COc1ccc(Cl)cc1C(=O)Nc1c(NC2CCCCC2)c2ccccc2oc1=O	nt	nt	nt	1.7	nt	nt
Cc1oc2c(c1C(=O)NCc1cccnc1)C(=O)c1ccccc1C2=O	35.5µM*	i	16.9%	18.0	i	11.0%
Cc1cnc(-c2nc3ccccc3n2C(C(=O)Nc2c(C)cccc2C)C2CC2)cn1 (stereo not given)	23.3%	i	nt	-1.5	i	0.0%
Fc1cccc(Nc2ncnc3sccc23)c1	20µM*	i	-12.5%	-18.1	i	-8.4%
COc1ccc(OC)c(NC(=O)CCn2nc(-c3ccccc3OC)c3c(C)cc(C)nc32)c1	nt	nt	nt	-21.0	nt	nt
COc1ccccc1NC(=S)N(Cc1ccccc1)Cc1ccccn1	22.4µM*	?	3.8%	-3.6	i	4.3%
C/C(=C\c1ccc2c(c1)OCCO2)C1Nc2cccc3cccc(c23)N1	nt	nt	nt	3.5	nt	nt
CC(C)c1ccc(COc2ccc(Cl)cc2C(N)=O)cc1	nt	nt	nt	11.7	nt	nt
N#CCCN(C(=O)Cn1nc(C(=O)O)c2ccccc2c1=O)c1ccccc1	-17.5%	i	3.5%	-31.8*!	i	-7.7%
CC(C)NCCCOc1ccc(C(C)(C)c2ccccc2)cc1	-4.3%	i	2.3%	-31.7*	i	-1.4%
Cn1c(=O)c2cc(NC(=S)NC3CCCCC3)ccc2n1Cc1ccc(F)cc1	28.3%	i	nt	-2.2	i	0.1%
O=C1OC(/C(=C\Nc2ccc(F)cc2F)[N+](=O)[O-])c2ccccc21 (stereo not given)	?	i	-5.3%	0.4	i	17.8µM*
Nc1nc2cc(Cl)c(Br)cc2o1	20µM*	i	3.4%	-4.4	nt	3.2%
CCC(Oc1ccccc1)C(=O)Nc1ccc(S(=O)(=O)NCC(=O)c2ccccc2)cc1 (stereo not given)	nt	nt	nt	8.7	nt	nt
COc1ccccc1NCc1ccc([N+](=O)[O-])s1	?	i	3.2%	0.8	i	5.8%
O=C(NNC(=S)Nc1ccc(Cl)c(Cl)c1)c1ccccn1	16.4%	i	-7.6%	-1.4	i	10µM*
Cc1ccccc1CNc1nc(N(C)C)nc2c1cnn2C	20µM*	i	nt	0.9	i	nt
CCOc1ccccc1NC(=O)CSc1nnc(-c2ccco2)o1	12.6µM*	i	10.2%	-9.7	i	0.3%
Cc1ccc2nc(C)cc(C(=O)NCc3ccco3)c2c1	nt	nt	nt	21.8	nt	nt
Cc1cccc(NC(c2ccc(O)cc2)c2ccc3ccc(C)nc3c2O)n1 (stereo not given)	-22.3%	i	4.4%	9.9	15.8µM*	-3.9%
CCCCCC(=O)N1C[C@H](n2cc(C3CC3)nn2)[C@@H](O)C[C@@H]1c1ccc(C)cc1	22.0%	i	-6.6%	-2.6	i	-1.2%
O=[N+]([O-])CC(c1ccc(F)cc1)c1c[nH]c2ccccc12 (stereo not given)	17.8µM*	?	0.0%	-2.4	i	?
CCOC(=O)C(=CNNc1ccccc1)C(=O)OCC	12.6µM*	i	3.8%	-2.0	i	?
COc1ccc(NC(=O)C2Cc3c(-c4cccc(C(C)=O)c4)ccnc3O2)cc1 (stereo not given)	22.4µM*	i	nt	-1.4	i	5.4%
O=c1oc2ccccc2n1CCCOc1ccccc1Cl	15.8µM*	i	-6.4%	3.1	i	nt
COC(=O)CCn1c(C)cc(C(=O)COc2ccccc2C(N)=O)c1C	-11.6%	i	2.3%	-3.5	i	5.7%
CCCOc1cc(C)c(C)cc1S(=O)(=O)N1CCCCC1	nt	nt	nt	-1.8	nt	nt
CCc1c(C2(O)CCCCC2)[nH]c2cc(C(F)(F)F)ccc12	?	i	1.4%[38.3 µM]	0.1	i	-82.6%
CCCCC(=O)N(C)c1c(CC)nc2c(OCC(=O)N3CCOCC3)cccn12	0.0%	i	nt	-37.3*	i	-5.0%
C=C1c2nc3ccccc3n2C=C(c2ccc(C)cc2)N1c1ccccc1	14.1µM*	i	9.0%	26.0	nt	-25.8%
